# Measured values as given in ChEMBL document CHEMBL3988442, “University of Dundee, Small-Polar-MMV Screening Library” (2021).
# The whole screen tested about 66,000 compounds, of which about 960 (1.5%) showed an effect of 50% or more. This excerpt belongs to a sample that is enriched for strong results.
# Tested on: Trypanosoma brucei
# Assay: Trypanosoma brucei 72 hour study
# Format: functional, organism-based
# Parameters: scale not given: in the data most compounds retested in dose-response had high values
smiles,measurement,setting,value
COc1cccc(S(=O)(=O)Cc2noc(CC(C)C)n2)c1,Percent Effect,"30.3 µM, […]",1.682%
CC(C)c1nnc2ccc(N3CCC(C(=O)Nc4nccs4)CC3)nn12,Percent Effect,"30 µM, 30.03 µM",61.33%
CC(C)c1nnc2n1CC(CNC/C=C/c1ccccc1)CC2 (stereo unspecified),Percent Effect,"30 µM, 30.03 µM",7.913%
CN(Cc1ccco1)[C@@H]1CN(Cc2ccsc2)C[C@@H]2CCCO[C@@H]21.O=C(O)C(F)(F)F.O=C(O)C(F)(F)F,Percent Effect,"30 µM, 30.03 µM",27.39%
CCCNC(=O)C1CCN(CC(O)c2ccc(C(F)(F)F)cc2)CC1 (stereo unspecified),Percent Effect,"30.3 µM, […]",11.33%
CCNC(=O)[C@@H]1C[C@H](N)CN1Cc1ccc(Sc2ccc(C)cc2)o1,Percent Effect,"30.3 µM, […]",18.4%
O=C(c1cc2cc(F)ccc2[nH]1)N1CCC(Nc2cccnn2)CC1,Percent Effect,"30.3 µM, […]",-6.499%
Cc1ccc(C(=O)N2Cc3c(CN4CCCCC4)nn(C)c3C2)o1.O=C(O)C(F)(F)F,Percent Effect,"30 µM, 30.03 µM",0.5997%
CCC1CCCCN1CCNC(=O)N1CCN(Cc2ccon2)CC1 (stereo unspecified),Percent Effect,"30 µM, 30.03 µM",20.59%
O=C(O)C(F)(F)F.c1ccc(N2CCCC3(COCCN(c4nccs4)C3)C2)nc1 (stereo unspecified),Percent Effect,"30 µM, 30.03 µM",23.77%
Cc1ccc(-c2ccc(C3CNCCO3)nc2)cc1.Cl (stereo unspecified),Percent Effect,"30.3 µM, […]",88.62%
O=C(O)C(F)(F)F.OCCN1CCOC2(CCCN(c3cccc(F)c3)C2)C1 (stereo unspecified),Percent Effect,"30 µM, 30.03 µM",21.19%
CC(C)N1CCN(C(=O)c2csc3nc(-c4ccc(Cl)cc4)cn23)CC1,Percent Effect,"30 µM, 30.03 µM",-14.99%
CCOc1ncccc1CNC(=O)Nc1ccc(N(C)C)nc1,Percent Effect,"30.3 µM, […]",-10.18%
O=C(NCC1OCCc2cn(CC3CC3)nc21)c1ccsc1 (stereo unspecified),Percent Effect,"30 µM, 30.03 µM",104.3%
CNC(=O)COC1COC2(CCN(Cc3cccnc3OC)CC2)C1.O=C(O)C(F)(F)F (stereo unspecified),Percent Effect,"30.3 µM, […]",-30.72%
Cc1cc2nc(C(C)C)cc(NCCNc3ncccc3C)n2n1,Percent Effect,"30 µM, 30.03 µM",-45.75%
Cn1nc(CN2CCCN(C3CCCC3)CC2)c2c(Cl)cccc21,Percent Effect,"30.3 µM, […]",100.6%
CN(Cc1ccco1)Cc1cncc2c1CCN(c1ncccn1)C2.Cl.Cl,Percent Effect,"30 µM, 30.03 µM",54.64%
Cc1cc(C)n(CC2CN(c3nnc(C)c(C)c3C#N)CCO2)n1 (stereo unspecified),Percent Effect,"30.3 µM, […]",5.324%
O=C(O)C(F)(F)F.O=C([C@@H]1C[C@@H]2CCN(C3CCOCC3)C[C@@H]2O1)N1CCCC1,Percent Effect,"30.3 µM, […]",-37.65%
Cc1ccc(C(=O)N2CC(=O)N(Cc3cccs3)CC(O)C2)cc1 (stereo unspecified),Percent Effect,"30.3 µM, […]",2.037%
Cc1oncc1C(=O)N1CC[C@H]2[C@H](C[C@@H](CN(C)C)N2CC2CC2)C1.O=C(O)C(F)(F)F.O=C(O)C(F)(F)F,Percent Effect,"30.3 µM, […]",-0.8006%
Cl.Cl.c1cnc(NCc2cncc3c2CCN(Cc2cccs2)C3)nc1,Percent Effect,"30 µM, 30.03 µM",-8.466%
Cc1cc(F)cc2c(N3CCS(=O)(=O)CC3)c(C#N)cnc12,Percent Effect,"30.3 µM, […]",6.61%
Cc1noc(C)c1CN1CCc2ncnc(-c3ccccc3)c2CC1.O=C(O)C(F)(F)F,Percent Effect,"30.3 µM, […]",-55.88%
CC(C)(C)n1ncc2c1CCCC2NCc1cccc2c1OCO2 (stereo unspecified),Percent Effect,"30 µM, 30.03 µM",-18.28%
CC(C)(C)n1ncc2c1CCCC2NCc1cccc2c1OCCO2 (stereo unspecified),Percent Effect,10 µM,0.9444%
same,Percent Effect,"30.3 µM, […]",51.24%
CCn1ncc2c1CCCC2NCc1cccc2c1OCCO2 (stereo unspecified),Percent Effect,"30 µM, 30.03 µM",6.251%
Cc1ccc(N2C[C@H](C)[C@]3(CCN(c4cccnc4)C3=O)C2)nn1.O=C(O)C(F)(F)F.O=C(O)C(F)(F)F,Percent Effect,"30.3 µM, […]",-32.51%
O=C(NC1CCCC1)[C@@H]1C[C@@H]2CCN(Cc3ccoc3)C[C@H]2O1.O=C(O)C(F)(F)F,Percent Effect,"30.3 µM, […]",-88.78%
Cc1nc(CN2CCO[C@@H]3CN(C(=O)CC4CC4)C[C@@H]3C2)cs1.O=C(O)C(F)(F)F,Percent Effect,"30 µM, 30.03 µM",48.86%
Cc1nc(CN2CCO[C@@H]3CN(C(=O)CC4CC4)CC[C@@H]3C2)cs1,Percent Effect,"30 µM, 30.03 µM",61.23%
Cc1nc(CN2CCO[C@@H]3CN(C(=O)CN(C)C)CC[C@@H]3C2)cs1,Percent Effect,"30 µM, 30.03 µM",8.371%
CCC(=O)N1CCC2(CC1)C(c1cccnc1)CC(=O)N2CCOC.O=C(O)C(F)(F)F (stereo unspecified),Percent Effect,"30.3 µM, […]",-33.93%
CO[C@H]1CN(C(=O)c2cccnc2)[C@@H]2CCCO[C@H]12.O=C(O)C(F)(F)F,Percent Effect,"30.3 µM, […]",-49.74%
COc1cc(CNCC(C)O)cc(Cl)c1OCc1ccc(C)cc1.Cl (stereo unspecified),Percent Effect,"30 µM, 30.03 µM",97.25%
COc1cccc(CNC(C)C)c1OCc1ccc(C)cc1.Cl,Percent Effect,"30 µM, 30.03 µM",-4.618%
CC(O)CNCc1ccc(OCc2ccc3c(c2)OCCO3)cc1.Cl (stereo unspecified),Percent Effect,"30 µM, 30.03 µM",-67.49%
COc1ccc(C[C@H]2CNCC[C@H]2OC)cc1.O=C(O)C(F)(F)F,Percent Effect,"30.3 µM, […]",13.15%
Cc1n[nH]c2ncc(CNC3CCCN(c4ncccn4)C3)cc12.Cl (stereo unspecified),Percent Effect,"30 µM, 30.03 µM",72.79%
Cc1n[nH]c2ncc(CNC3CCN(Cc4ccccn4)CC3)cc12.Cl,Percent Effect,"30 µM, 30.03 µM",-2.543%
Cl.c1cnc(N2CCCC(NCc3ccc(-n4ccnc4)cc3)C2)nc1 (stereo unspecified),Percent Effect,"30.3 µM, […]",10.24%
CC(C)[C@@H]1CN(S(=O)(=O)c2cccc(C(=O)O)c2)C[C@H]1N(C)C,Percent Effect,"30 µM, 30.03 µM",98.32%
CC(C)S(=O)(=O)N1CCC(Cc2cccc(C(=O)O)c2)C1 (stereo unspecified),Percent Effect,"30 µM, 30.03 µM",-22.39%
COc1cccc(S(=O)(=O)N2C[C@@H](N(C)C)[C@H](C(C)C)C2)c1,Percent Effect,"30 µM, 30.03 µM",-34.95%
COCCN1CC2(CCOCC2)c2cc(NC(=O)C3CC=CC3)ccc21.O=C(O)C(F)(F)F,Percent Effect,"30.3 µM, […]",4.18%
COc1cc(-c2cc(-c3ccn(C)c3)nc(N)c2C#N)cc(OC)c1O,Percent Effect,"30 µM, 30.03 µM",-22.54%
Cc1noc(C)c1-c1ccc(C2CCCN2C(=O)Cn2ccnc2)nc1 (stereo unspecified),Percent Effect,"30.3 µM, […]",-4.122%
CN(C)C(=O)CN1CCCC(c2cncc(-c3cccc(Cl)c3)n2)C1 (stereo unspecified),Percent Effect,"30.3 µM, […]",53.32%
CN(C)C(=O)CN1CCCC(c2nccnc2-c2cccc(Cl)c2)C1 (stereo unspecified),Percent Effect,"30.3 µM, […]",-2.355%
CN(C)C(=O)CN1CCC(c2cncc(-c3cccc(Cl)c3)n2)CC1,Percent Effect,"30.3 µM, […]",45.69%
CO[C@H]1C[C@@H]2CN(C(=O)c3cccc4c3OCCO4)C[C@@H]2C1,Percent Effect,"30.3 µM, […]",-23.55%
O=C(C1CC1)N1CC[C@H](O)[C@@H]1Cc1ccccc1,Percent Effect,"30.3 µM, […]",-5.545%
CC(C)c1cc(N2CCSCC2)n2nccc2n1,Percent Effect,"30.3 µM, […]",-15.7%
CC(C)c1cc(N2CCC[C@H](N)C2)n2nccc2n1,Percent Effect,"30.3 µM, […]",-37.71%
CC(C)c1cc(N2CCC(N(C)C)C2)n2nccc2n1 (stereo unspecified),Percent Effect,"30.3 µM, […]",4.814%
CC(C)c1cc(N2CCC(C(C)N3CCCC3)CC2)n2nccc2n1 (stereo unspecified),Percent Effect,"30.3 µM, […]",88.53%
CC(C)c1cc(N2CCC(N)CC2)n2nccc2n1,Percent Effect,"30 µM, 30.03 µM",38.85%
CC(C)c1cc(N2CC[C@H](F)C2)n2nccc2n1,Percent Effect,"30.3 µM, […]",99.84%
